High-throughput results deposited in PubChem BioAssay by National Center for Advancing Translational Sciences (NCATS).
JMJD2A Tudor: JMJD2A Tudor domain (human) inhibition. AlphaScreen JMJD2A-Tudor / H3K4me3 peptide binding. AID 504339. O75164. 390,000 compounds, 4.4% hits. Potency, µM (titrated, usually from 114 µM), hits mostly inhibitors; also: nearly all actives have a fitted effect of over 50% in size
Sfp inh: inhibitors of Bacillus subtilis Sfp phosphopantetheinyl transferase; Potency, µM, usual class: inhibitors; Biochemical Sfp PPTase activity, qHTS; 310,000 compounds, 3.5% hits; Q9F4F7;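 also: the enzyme is Sfp with the accession as filed and its product quenches rhodamine fluorescence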
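Fluorescence-quenching assay with 15 nM Sfp, 5 uM rhodamine-CoA and 12.5 uM BHQ-2-labelled ybbR peptide in pH 7.6 Hepes/MgCl2 buffer. Enzyme was pre-incubated with compound for 15 min at room temperature. Rate was taken from the 30-min fluorescence change (525/598 nm).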
HP1b chromo inh: inhibitors of HP1-beta chromodomain binding to methylated histone tails | Potency, µM (titrated, usually from 114 µM), most hits filed as inhibitors | AID 540317 | AlphaScreen HP1-beta / biotin-H3K9me3 peptide binding | 390,000 compounds, 0.56% hits; also: nearly all actives have a fitted effect of over 70% in size
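AlphaScreen: HP1-beta (50 nM) preformed 30 min with biotin-H3(1-18)K9me3 peptide (50 nM) in PBS pH 7.4, 0.01% Tween-20. Compound added for 30 min at RT, then streptavidin donor/nickel chelate acceptor beads (10 ug/mL) for 30 min.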
BAZ2B inh: BAZ2B (human) inhibition; AID 504333; Potency, µM (top dose mostly 114 µM), most hits filed as inhibitors; 360,000 compounds, 4.4% hits; AlphaScreen BAZ2B-H3K14Ac peptide displacement; also: nearly all actives have a fitted effect of over 60% in size
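Protein-peptide AlphaScreen: BAZ2B 50 nM, b-H3K14Ac 50 nM, 1x PBS pH 7.4 + 0.01% Tween-20. Preincubation 30 min RT; cpd 30 min RT (top 110 uM); beads 20 min RT, light-protected.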
G9a inh: inhibitors of human histone lysine methyltransferase G9a; Q96KQ7; G9a H3K9 monomethylation, AlphaScreen, 2 h; Potency, µM (highest dose often 102 µM), hits mostly inhibitors; 350,000 compounds, 8.8% hits; also: nearly all actives have a fitted effect of over 75% in size
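G9a (20 nM) was preincubated 15 min with compound, then reacted 2 h at room temperature with 500 nM biotin-H3K9 peptide and 20 µM SAM. Monomethyl-H3K9 detected by AlphaScreen using anti-H3K9me1 antibody.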
ALOX12 inh: inhibitors of human 12S-lipoxygenase ALOX12. P18054. purified 12hLO, xylenol orange hydroperoxide absorbance. Potency, µM (highest dose often 108 µM), usual class: inhibitors. 580,000 compounds, 1.1% hits. AID 1671190
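Purified human 12hLO (150 nM final) in 25 mM Hepes, 0.01% Triton X-100, pH 7.0 was preincubated 15 min at room temperature with compound. Then 40 uM arachidonic acid was added, 30 min. Hydroperoxide was read by Fe-XO absorbance ratio 573/405 nm.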
Hits are given with their value; . = inactive; ? = inconclusive; / = not tested or not shown; [ ] = another dose, or the depositor's remark. Sampled rows, rich in hits. Any-hit rate of the full collection: about 8.7%. Calls follow the shape of the dose curve; as a rule, active = well fitted curve in the direction sought with a large enough effect; inconclusive = small, poorly fitted or top-dose-only effect, or another doubt; inactive = no such curve, though single readings can be large; an effect the other way counts as inactive or inconclusive.

SMILES	JMJD2A Tudor	Sfp inh	HP1b chromo inh	BAZ2B inh	G9a inh	ALOX12 inh
Cc1ccc2nc(SCC(=O)Nc3ccc4[nH]c(=O)[nH]c4c3)[nH]c2c1	.	/	.	.	7.9µM	.
COc1ccc(CNC(=O)c2ccc3c(c2)N(C(=O)c2ccc(F)cc2)CC3)cc1	/	/	/	/	/	.
CS(=O)(=O)N1CCN(c2ccc(NC(=O)COc3ccc(Cl)cc3)cc2)CC1	/	/	/	/	/	.
O=C(NC(=S)Nn1cnnc1)c1ccccc1Br	.	25µM	?	.	.	.
COC(=O)c1cc(C(=O)Nc2cc(C)on2)cc([N+](=O)[O-])c1	.	.	.	.	.	.
O=C(CCN1CCc2ccccc2CC1)c1ccc2c(c1)OCCO2	?	40µM	.	.	2.2µM	.
CC(=O)c1ccc(S(=O)(=O)Nc2ccc(-c3ccc4nnc(C)n4n3)cc2)cc1	.	.	.	71µM	.	.
COC(=O)[C@H]1C[C@@H]1[C@H](NC(=O)[C@H]1C[C@@H]1[C@H](NC(=O)OCc1ccccc1)c1ccccc1)c1ccccc1	.	.	.	.	44.7µM	.
Cc1ccc2oc(C(=O)N(C)Cc3ccc(C)o3)c(C)c2c1	?	10µM	.	.	8.9µM	?
Cc1ccc(/C=N/N2CCN(c3ccccn3)CC2)cc1	.	.	.	.	?	.
NC(=O)CC(NC(=O)c1ccc(Br)cc1)c1ccc(NC2CCCCC2)c([N+](=O)[O-])c1 (configuration not stated)	.	.	.	.	/	.
CN1CCN(C(=O)C23CC4CC(C)(CC(C)(C4)C2)C3)CC1	.	.	.	.	56µM	.
O=C(O)c1ccc2c(c1)C(=O)N([C@H](Cc1ccccc1)C(=O)O)C2=O	.	.	/	79µM	.[12.7 µM]	/
O=C(Nc1ccccn1)c1ccc2c(c1)OCCO2	.	.	.	.	.	.
CCCn1nc(C)cc1CN(CC)C(=O)C1CCN(c2cnn(C)c(=O)c2)C1 (configuration not stated)	/	/	/	/	/	.
O=C(NC(=S)N1CCCC1)c1cccc([N+](=O)[O-])c1	.	.	.	.	79µM	.
CC(=O)Oc1cccc2cc(-c3nc(-c4ccccc4)no3)c(=O)oc12	/	/	/	/	/	.
O=S(=O)(Cc1coc(-c2ccc(Cl)cc2)n1)CC1CCCO1 (configuration not stated)	/	/	/	/	/	.
CC[N+]1(CC)CC2CCC(C)(C1)C2(C)C (configuration not stated)	?	.	.	.	?	44.7µM
COC(=O)/C(=N/Nc1ccc(C)cc1)N1CCCc2ccccc21	?	.	.	?	45µM	?
CN1C(=O)[C@H]2CN(Cc3cc(F)cc(F)c3)C[C@H]2C1=O	/	/	/	/	/	.
O=C(Nc1ccccc1C(=O)N1CCN(Cc2ccccc2)CC1)c1ccccn1	?	.	.	.	14µM	.
CCOc1cccc(CNC(=O)c2noc(-c3ccc(C)cc3)n2)c1	/	/	/	/	/	.
Fc1ccccc1CN1CCN(c2ncccn2)CC1	6.31µM	.	.	?	22.4µM	0.562µM
COc1ccc(C(=O)NC2CCN(C(=O)c3cc4c(=O)[nH]c(C)cn4n3)CC2)cc1F	/	/	/	/	/	.
SMILES	JMJD2A Tudor	Sfp inh	HP1b chromo inh	BAZ2B inh	G9a inh	ALOX12 inh
O=C(CN1C(=O)NC2(CCCC2)C1=O)Nc1cc(Cl)ccc1N1CCOCC1	.	/	.	.	.	.
Cc1cccc(-n2cc3c(=O)n(C)c(=O)n(C)c3c2)c1	.	.	.	?	/	.
CCN(CC)c1ccc(/C=N/N2CCN(Cc3ccccc3Cl)CC2)c(O)c1	31.6µM	.	?	10µM	11.2µM	.
Cc1nc(SCC(=O)NC(=O)NCc2ccco2)nc(C)c1C	.	?	.	?	50µM	.
CCCCN1CCCc2cc(CN(CCCN3CCOCC3)C(=O)Nc3ccc(CC)cc3)ccc21	7.9µM	/	.	?	8.9µM	?
Cn1c(C2CCCN2C(=O)OC(C)(C)C)n[nH]c1=S (configuration not stated)	45µM	?	.	.	22µM	.
COCCNC(=O)c1cc2sccc2n1C	.	.	.	.	.	.
CCN(CC)CCN1C(=O)C(=O)/C(=C(/O)c2c(C)[nH]c(C(=O)OC)c2C)C1c1cccnc1 (configuration not stated)	.	.	.	.	?	.
O=C(/C=C/c1ccc(-c2ccccc2[N+](=O)[O-])o1)c1ccco1	18µM	?	40µM	40µM	14µM	?
CCN(CC)c1ccc(Nc2cc3n(c(=O)n2)CCc2cc(OC)c(OC)cc2-3)cc1	44.7µM	.	?	22.4µM	20µM	?
CC1CC(C)CN(CCOc2ccccc2-c2ccccc2)C1 (configuration not stated)	13µM	.	.	.	?	?
COCCN=c1scc(-c2ccco2)n1/N=C/c1ccc(O)c(O)c1O	31.6µM	.	7.94µM	7.94µM	10µM	?
CC1=Nc2ccccc2N=C(NC(=O)/C=C/C(=O)O)C1c1ccccc1 (configuration not stated)	.	.	.	.	11µM	.
Cc1cccc(C(=O)NC(=S)NNC(=O)c2cccs2)c1	25.1µM	.	?	.	7.08µM	?
COc1cc(OC)nc(NC(C)=O)n1	.	.	.	.	/	.
COc1ccc(CNc2cc(-c3ccccc3OC)ncn2)c(OC)c1	/	89µM	/	/	.[0.501 µM]	?
COc1ccc(-c2cc(C(=O)Oc3cccc(Br)c3)no2)cc1	/	/	/	/	/	.
Cc1cc(NC(=O)COC(=O)C2(c3ccc(Cl)cc3)CCC2)no1	/	/	/	/	/	.
CCC(=O)Nc1ccc2nnc(-c3ccc(C(=O)Nc4ccc5c(c4)OCCO5)cc3)n2c1	/	/	/	/	/	.
COC(=O)CCC(=O)Nc1sc(C)c(C)c1C(N)=O	?	14.1µM	?	.	2.82µM	?
CCCCOC(=O)c1ccc(NC(=O)COc2ccc3c(C)cc(=O)oc3c2)cc1	/	/	/	/	/	.
